Source: PubChem BioAssay
FAS TE block: FAS thioesterase domain inhibitors, primary screen, biochemical, fluorescence intensity, uHTS. Fatty acid synthase (Homo sapiens), P49327. AID 602261, 2012. inhibition, % at 15 µM. recombinant FAS-TE, OMFH fluorogenic substrate, fluorescence endpoint. 360,000 compounds, 0.67% hits;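 active = compounds whose normalised, plate-corrected inhibition of enzyme fluorescence in the single-dose primary screen is 50% or more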;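 also: 0% = DMSO with enzyme and 100% = substrate without enzyme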
Calb FLC: C. albicans growth inhibition with fluconazole, primary screen, CaCi-2 strain, Alamar Blue fluorescence; C. albicans CaCi-2 (fluconazole-resistant clinical isolate) + fluconazole, 48 h; 300,000 compounds, 0.57% hits; growth inhibition, % (test concentration not listed); AID 1979, 2009;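 active = growth inhibition above about 58% in most replicates, limit read from the data, passing the limit was not always enough; inconclusive = exactly half the replicates above a set limit; inactive = most replicates below a set limit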;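 also: all wells also contain fluconazole at 8 µg/ml as a sub-toxic cotreatment; 0% = median of DMSO wells and 100% = median of geldanamycin control wells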
NadD block: inhibitors of S. aureus NadD, primary screen, biochemical, colorimetric, uHTS; purified NadD enzyme, colorimetric absorbance read-out; 360,000 compounds, 0.78% hits; inhibition, % at 20 µM; Nicotinate-nucleotide adenylyltransferase NadD (Staphylococcus aureus N315); in the data active = inhibition above about 26%
Mot1-301 SUMO: yeast Mot1-301 growth rescue at high temperature, primary screen, SUMOylation pathway inhibitor project, S. cerevisiae, ATP luminescence, 38.5C; 320,000 compounds, 1% hits; S. cerevisiae Mot1-301 growth rescue; percent above DMSO median, 100 means doubled; AID 2716, 2010; growth rescue, % at 18.8 µM;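 active = every valid replicate shows activation above 250% relative to neutral control wells; inactive = the rest, any valid replicate at or below 250%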;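 also: OY570 slx delta 5 strain wells were the positive control but not used for scaling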
ATG4B inhibitor: ATG4B protease inhibitors, primary screen, biochemical, fluorescence, uHTS; 340,000 compounds, 0.51% hits; ATG4B cleavage of LC3-PLA2, NBD-HPC fluorescence, 1 h; inhibition, % at 8.33 µM; Cysteine protease ATG4B (Homo sapiens), Q9Y4P1; in the data active = inhibition above about 40%
Target sequence (Q9Y4P1 whole entry, looked up): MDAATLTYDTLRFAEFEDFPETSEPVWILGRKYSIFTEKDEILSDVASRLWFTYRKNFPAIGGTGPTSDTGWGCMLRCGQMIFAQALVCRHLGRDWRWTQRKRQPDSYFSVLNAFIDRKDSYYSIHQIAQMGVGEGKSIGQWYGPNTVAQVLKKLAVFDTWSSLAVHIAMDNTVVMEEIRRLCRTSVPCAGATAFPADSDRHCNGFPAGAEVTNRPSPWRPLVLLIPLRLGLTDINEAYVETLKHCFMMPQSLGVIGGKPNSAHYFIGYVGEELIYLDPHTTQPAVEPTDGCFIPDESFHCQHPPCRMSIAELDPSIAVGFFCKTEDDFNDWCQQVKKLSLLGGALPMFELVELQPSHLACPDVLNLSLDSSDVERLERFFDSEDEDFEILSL
ATG4B confirm: ATG4B protease inhibitors, retest, confirmation, biochemical, fluorescence, single concentration. shares compounds with ATG4B inhibitor. ATG4B protease fluorescent substrate cleavage assay. inhibition, % at 8.33 µM. 320 compounds, 92% hits. AID 504757, 2011; in the data active = inhibition above about 39%
PLA2 ctr: PLA2 enzyme inhibition, counter-screen for ATG4B inhibitor project, biochemical, single concentration, uHTS hits; inhibition, % at 8.33 µM; 1,600 compounds, 66% hits; shares compounds with ATG4B inhibitor; purified PLA2, NBD-C6-HPC fluorescence, 45 min; in the data active = inhibition above about 50%
Target sequence (P04054 whole entry, looked up): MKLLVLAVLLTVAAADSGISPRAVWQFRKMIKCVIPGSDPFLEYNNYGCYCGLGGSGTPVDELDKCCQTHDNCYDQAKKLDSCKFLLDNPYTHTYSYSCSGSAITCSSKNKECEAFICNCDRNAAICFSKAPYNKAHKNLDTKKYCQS
NadD inh conf: inhibitors of S. aureus NadD, confirmation, biochemical, colorimetric, single concentration; shares compounds with NadD block; purified S. aureus NadD, colorimetric enzyme assay; inhibition, % at 20 µM; 2,000 compounds, 13% hits; AID 624309, 2012; in the data active = inhibition mostly above about 42%, no sharp cut-off; inactive = mostly below about 42%
Starred values were filed as active, the others as inactive. Hits are enriched below; roughly 3.1% of the tested compounds scored in any of these assays.

How did N#CCC(=O)Nc1ccc(C(=O)NCC(c2ccco2)N2CCCCC2)cc1 (stereo not given) do in these assays?
FAS TE block: -6.7; Calb FLC: -2.8; NadD block: 5.0; Mot1-301 SUMO: -10.8; ATG4B inhibitor: -1.8

Results for CC1CCCCC1NC(=O)COC(=O)c1c2c(nc3ccccc13)/C(=C/c1ccco1)CC2 (stereo not given) ?
FAS TE block: -4.5; Calb FLC: 1.5; NadD block: 85.1*; Mot1-301 SUMO: 71.0; ATG4B inhibitor: 53.1*; ATG4B confirm: 75.1*; PLA2 ctr: 44.7; NadD inh conf: 42.4

How did Cc1nc2ccccc2c(=O)n1CCCN1CCOCC1 do in these assays?
FAS TE block: -7.1; Calb FLC: -8.1; NadD block: -7.3; Mot1-301 SUMO: -11.9; ATG4B inhibitor: 3.8

How did O=C(CCl)Nc1nc(-c2ccco2)c(-c2ccco2)s1 do in these assays?
FAS TE block: 25.6; Calb FLC: 6.7; NadD block: 6.5; Mot1-301 SUMO: -5.7; ATG4B inhibitor: 4.6

How did COc1ccc(-c2csc(NC(=O)CSc3nc(C)cs3)n2)cc1 do in these assays?
FAS TE block: 23.4; Calb FLC: inconclusive; NadD block: -4.4; Mot1-301 SUMO: 12.0; ATG4B inhibitor: -1.5

How did O=[N+]([O-])c1ccc(N/N=C/c2sc(N3CCOCC3)nc2-c2ccccc2)c(S(=O)(=O)Nc2ccccc2Cl)c1 do in these assays?
FAS TE block: 12.0; NadD block: 74.8*; ATG4B inhibitor: 62.0*; PLA2 ctr: 25.6; NadD inh conf: 6.1

Results for COc1ccc(C(=O)OCC(=O)NC(=O)NC2CCCC2)c(OC)c1 ?
FAS TE block: -2.3; Calb FLC: -12.3; NadD block: -3.8; Mot1-301 SUMO: 195.8; ATG4B inhibitor: -2.4

What do the screens show for `O=C(NCc1ccccc1)c1ccc2nc(-c3ccco3)c(-c3ccco3)nc2c1`?
FAS TE block: 8.8; Calb FLC: 18.2; NadD block: 45.4*; Mot1-301 SUMO: -3.2; ATG4B inhibitor: 44.1*; PLA2 ctr: 30.6; NadD inh conf: 7.3

What do the screens show for `CCCc1cc(=O)[nH]c(SCC(=O)N2N=C(c3ccc(Cl)cc3)CC2c2ccco2)n1` (stereo not given)?
FAS TE block: 19.5; Calb FLC: 10.3; NadD block: 35.3*; Mot1-301 SUMO: 317.0; ATG4B inhibitor: 47.6*; ATG4B confirm: 73.4*; PLA2 ctr: 39.6; NadD inh conf: 49.5*

What do the screens show for `CCOc1cc(/C=C2\N=C(SCC)SC2=O)cc([N+](=O)[O-])c1OC(C)=O`?
FAS TE block: 1.9; Calb FLC: -4.6; NadD block: 29.8*; Mot1-301 SUMO: 223.5; ATG4B inhibitor: 76.1*; PLA2 ctr: 75.1*; NadD inh conf: 3.2

How did CCOC(=O)C1CCN(C(=O)c2ccc(Cl)c(S(=O)(=O)N3CCOCC3)c2)CC1 do in these assays?
FAS TE block: -6.8; Calb FLC: -0.2; NadD block: 4.4; ATG4B inhibitor: -12.7

How did Cc1onc(-c2ccccc2)c1C(=O)OCC(=O)NC(C)c1ccc(Cl)cc1 (stereo not given) do in these assays?
FAS TE block: 22.0; NadD block: -6.9; Mot1-301 SUMO: 0.0; ATG4B inhibitor: -9.2

What do the screens show for `O=S(=O)(Nc1c(S(=O)(=O)c2ccccc2)c2nc3ccccc3nc2n1C1CCCCC1)c1ccccc1`?
FAS TE block: 19.0; Calb FLC: -1.6; NadD block: 31.8*; Mot1-301 SUMO: -21.0; ATG4B inhibitor: 44.6*; PLA2 ctr: 50.1*; NadD inh conf: 48.5*

Results for CCOC(=O)N1CCN(Cc2ccccn2)CC1 ?
FAS TE block: -3.4; Calb FLC: inconclusive; NadD block: 1.2; Mot1-301 SUMO: 27.3; ATG4B inhibitor: -0.4

Results for CCCCn1c(NC(=O)c2ccccc2)c(C#N)c2nc3ccccc3nc21 ?
FAS TE block: 39.3; NadD block: 32.9*; ATG4B inhibitor: 54.9*; PLA2 ctr: 60.3*; NadD inh conf: 42.7

What do the screens show for `Cc1ccc(-n2c(O)c(C=Nc3ccccc3-c3n[nH]c(=S)[nH]c3=O)c3ccccc3c2=O)c(C)c1`?
FAS TE block: 25.1; Calb FLC: 0.1; NadD block: 32.0*; Mot1-301 SUMO: 117.1; ATG4B inhibitor: 43.0*; ATG4B confirm: 65.5*; PLA2 ctr: 47.6; NadD inh conf: 36.8

Results for O=C(CSc1ccc(Br)c2cccc(Cl)c12)Nc1ccc(S(=O)(=O)Nc2nccs2)cc1 ?
FAS TE block: 17.4; Calb FLC: -22.7; NadD block: 70.5*; Mot1-301 SUMO: 6.8; ATG4B inhibitor: 48.4*; PLA2 ctr: 52.9*; NadD inh conf: 30.7*

What do the screens show for `COc1ccccc1NS(=O)(=O)c1cccc(-n2c(O)c(C=Nc3ccccc3C(=O)O)c3ccccc3c2=O)c1`?
FAS TE block: 10.3; Calb FLC: 7.2; NadD block: 31.1*; Mot1-301 SUMO: -3.7; ATG4B inhibitor: 51.0*; PLA2 ctr: 74.3*; NadD inh conf: 54.0*

What do the screens show for `CCOC(=O)c1sc(NC(=O)c2cc3ccccc3o2)nc1C`?
FAS TE block: 1.0; Calb FLC: 0.7; NadD block: -11.9; Mot1-301 SUMO: -8.1; ATG4B inhibitor: -0.8

How did N=C1SC(c2ccccc2)C(=O)N1c1ncc(Cc2ccccc2Cl)s1 (stereo not given) do in these assays?
FAS TE block: 2.5; Calb FLC: 0.2; NadD block: 49.6*; Mot1-301 SUMO: 30.4; ATG4B inhibitor: 79.3*; PLA2 ctr: 79.8*; NadD inh conf: 50.1*

Results for Nc1nonc1-n1nnc(C(=O)N/N=C/c2ccccc2Cl)c1CSc1ccccc1 ?
FAS TE block: 28.3; Calb FLC: -6.4; NadD block: 9.4; Mot1-301 SUMO: -9.7; ATG4B inhibitor: -31.5

How did C=CCN(C(=O)CNC(=O)c1ccco1)C(C(=O)NC1CCCCC1)c1ccc(F)cc1 (stereo not given) do in these assays?
FAS TE block: -1.8; Calb FLC: 3.3; NadD block: 3.9; ATG4B inhibitor: -8.3
